Shown is part of a subset that was picked to be rich in hits.
TTR transcr act = increases transthyretin transcription; activation, % at 16.7 µM; hit rate 1.3% among 92,000; SH-SY5Y TTR promoter Gaussia luciferase, luminescence; 100% = recombinant luciferase protein wells;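 active = activation above the mean of all tested compounds plus 3 SD, cut at about 9.5% in these data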;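 note: cells exposed to compounds for one day before reading; 0% = median of all test compound wells on the plate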
TTR inh HuH7 = counter-screen for TTR activators: TTR transcription inhibitors in HuH7 cells. hit rate 4% among 1,100. shares compounds with TTR transcr act. HuH7 TTR promoter-Gaussia luciferase reporter, luminescence. inhibition, % at 16.7 µM. AID 1117279;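 active = average inhibition above the solvent-only control wells' mean plus 3 SD, cut at about 15% in these data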;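 note: 0% = cells with DMSO only and 100% = cells with inhibitor control FD; inhibitors lower well luminescence so higher value means more inhibition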
TTR act confirm = confirmation of human transthyretin transcription activators | shares compounds with TTR transcr act | SHSY5Y TTR promoter Gaussia luciferase, luminescence; 100% = purified Lucia enzyme wells, no cells | activation, % at 16.7 µM | 1,100 tested, under 10 active;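 active = mean activation above a set limit taken from the earlier primary screen, cut at about 11% in these data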;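 note: 0% = DMSO-treated cells and 100% = recombinant Lucia luciferase without cells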
The depositor's hits bear a star.

SMILES	TTR transcr act	others
OCCN1CCN(c2cc(-c3ccc4ccccc4c3)nc3ccnn23)CC1	-2
COc1ccc2c(c1)/C(=N/OC(=O)c1cccs1)CCC2	0
CSc1ccccc1C(=O)Nc1nccs1	-1
Cc1ccc(-n2c(CSc3nc(C)cc(C)n3)n[nH]c2=S)cc1	26*	TTR inh HuH7=-3;TTR act confirm=-1
CC(C)c1cc(-c2n[nH]c(=S)n2Cc2ccccc2)cs1	11*	TTR inh HuH7=-2;TTR act confirm=-1
CCc1cccc(NC(=O)CN2C(=O)NC3(CCCCCCC3)C2=O)c1	3
O=S(=O)(c1ccc(CN2CCOCCOCCN(Cc3ccc(S(=O)(=O)C(F)(F)F)cc3)CCOCC2)cc1)C(F)(F)F	-2
Cc1cccc(Cn2cc(COC(=O)NCCc3ccccc3)nn2)c1	0
Fc1ccc(Cn2ccc3ccc(-c4ccc5ccn(Cc6ccc(F)cc6F)c5c4)cc32)c(F)c1	0
CN(C)C=Nc1c(Br)cc(Br)c2nonc12	-1
CCCCOCCCNC(=O)C[C@@H]1C(=O)N(CCc2ccc(Cl)cc2)C2=CCCC[C@]21C(=O)OCC	-1
CCCOc1ccc(N2C(=O)CC(SC(=NC)Nc3ccc(F)cc3)C2=O)cc1 (stereo not drawn)	0
COc1ccccc1CN(CC(=O)NCc1ccco1)C(=O)CNS(=O)(=O)c1ccc(C)cc1	12*	TTR inh HuH7=-11;TTR act confirm=-1
O=C(C1CC12CCCC2)N1CCC(CO)(Cc2ccccc2Cl)CC1 (stereo not drawn)	13*	TTR inh HuH7=6;TTR act confirm=-1
CCC(=O)c1ccc(OCCN2CCOCC2)cc1	-1
Cc1ccc(CN2CCCCC(NC(=O)c3ccc(COc4ccccc4)cc3)C2=O)cc1 (stereo not drawn)	-3
Cc1nn2cc(-c3cccc(Cl)c3)cnc2c1Cl	-1
O=C(CSc1nnc(CNC(=O)c2c(F)cccc2F)o1)c1ccccc1	1
Cc1cc(C)n(-c2nc3ccccc3c(=O)n2OCCOc2ccccc2)n1	32*	TTR inh HuH7=-10;TTR act confirm=-1
CCCn1c(N)c(NCCN2CCOCC2)c(=O)n(CC(=O)NCc2ccccc2)c1=O	-1
O=C(NCCc1ccccc1)OCc1cn(Cc2cc(F)cc(F)c2)nn1	-1
Cc1ccc(-n2c(CNc3cccc(Cl)c3)n[nH]c2=S)cc1	2
C=CC[C@@H](CC(=O)NCCO)C(=O)N[C@@H](COC(=O)[C@@H](CC=C)CC(=O)OC(C)(C)C)Cc1ccccc1	6
O=C(NC(=S)N1CCN(c2ccc(F)cc2)CC1)c1ccccc1	-1
O=[N+]([O-])c1cccc(-c2nc(-c3ccccn3)no2)c1	0
SMILES	TTR transcr act	others
Cc1ccc(N2C(=O)C3CCCN3C2=S)cc1 (stereo not drawn)	0
CCCCNc1nc2sc3c(c2c(=O)n1-c1cccc(Cl)c1)CCN(C)C3	102*	TTR inh HuH7=-9;TTR act confirm=1
Cc1ccc(-c2c(NC(=O)Nc3ccc(F)cc3)nc3ncccn23)cc1	-2
CC(=O)Nc1ccc(C(=O)NCCN2CCOCC2)cc1	-1
O=C(NCCc1ccccc1)C1CCCN(S(=O)(=O)c2cccc3nonc23)C1 (stereo not drawn)	10.0*	TTR inh HuH7=-5;TTR act confirm=2
O=C(O/N=C1/CCCc2occc21)c1ccccc1	-3
CCC(c1nnnn1Cc1cccs1)N1CCN(C2CCCC2)CC1 (stereo not drawn)	0
COc1ccc(NC(=O)N(C)C[C@H]2Oc3c(NC(=O)Cc4ccccc4)cccc3C(=O)N([C@H](C)CO)C[C@@H]2C)cc1	-3
O=C(NCCc1ccccc1)OCc1cn(-c2cccc(F)c2F)nn1	-2
COC(=O)c1cn(-c2ccccc2)nc1-c1ccncc1	-3
O=C(NNC(=O)c1ccccc1O)c1ccc(Br)cc1	1
Cc1cc(Nc2ccc3c(c2)OCCO3)c2cccc(C)c2n1	0
O=C(CN1C(=O)NC2(CCCC2)C1=O)Nc1ccccc1N1CCCC1	-1
O=C(Nc1cccc(C(=O)N2CCCc3ccccc32)c1)c1ccccc1	-3
Cc1ccc(C)c(S(=O)(=O)N(C)c2ccc(OC(=O)C3CCN(C(=O)Nc4ccccc4)CC3)cc2)c1	-2
O=C(Nc1ccc(F)cc1)OCc1cn(Cc2ccccc2)nn1	1
COc1ccc(-n2c(N)c(C(=O)NCc3cccnc3)sc2=S)cc1	9.9*	TTR inh HuH7=-24;TTR act confirm=0
O=C1CCC[C@H]2C[C@H](NCc3ccccc3Cl)CC[C@]23CCCN13	0
CCC[C@H]1[C@@H](OC(=O)NCc2ccc(C(F)(F)F)cc2)CC[C@@]23CCCN2C(=O)CCC[C@@H]13	-1
CCCOc1ccc(N2C(=O)CC(NCC(=O)OCC)C2=O)cc1 (stereo not drawn)	10.0*	TTR inh HuH7=-13;TTR act confirm=0
COC(=O)[C@@H]1N=C(c2ccc(OC)cc2)O[C@]12C(=O)N(Cc1cn(-c3ccccc3)nn1)c1cccc(Cl)c12	0
CC(C)c1ccccc1NC(=O)[C@@H]1CCCN1S(=O)(=O)c1cccc2cccnc12	0
Cc1cc(Br)ccc1OCCNCc1ccccc1	-1
O=C1CCC[C@H]2C[C@H](NCc3ccccc3F)CC[C@]23CCCN13	0
O=C(NCCc1ccccc1)OCc1cn(Cc2ccccc2F)nn1	20*	TTR inh HuH7=-2;TTR act confirm=0
SMILES	TTR transcr act	others
O=C(CN1C(=O)NC2(CCCCC2)C1=O)Nc1ccc(N2CCCCC2)cc1	10*	TTR inh HuH7=-4;TTR act confirm=0
O=[N+]([O-])c1ccc(S(=O)(=O)NN=CCCc2ccccc2)cc1	-2
Cc1cccc(Cn2cc(COC(=O)N(C)Cc3ccccc3)nn2)c1	-2
Cc1ccc2c(CN3CCN(c4ccccc4)CC3)cc(=O)oc2c1	0
COCC(=O)N(C)c1nnc(-c2cnc(C)cn2)s1	9.7*	TTR inh HuH7=-8;TTR act confirm=-1
Cn1c(=O)cc(OCCCC(=O)Nc2cc(-c3cn[nH]c3)ccn2)c2ccccc21	1
CC(C)(C)OC(=O)C1[C@H](O)C=CC[C@H]1S(=O)c1ccccc1 (stereo partly drawn)	0
O=C(Nc1nc2ccccc2s1)c1cccc(S(=O)(=O)N2CCc3ccccc32)c1	-2
Cc1ccc(OC2CCN(C(=O)[C@H]3O[C@@H](n4ccc(=O)[nH]c4=O)[C@H](O)[C@@H]3O)CC2)cc1	6
COCCN(C(=O)c1ccc(N(C)S(=O)(=O)c2ccc(C)cc2)cc1)c1c(N)n(CC(C)C)c(=O)[nH]c1=O	9.8*	TTR inh HuH7=5;TTR act confirm=0
O=S(=O)(Nc1ccc2c(c1)OCO2)c1ccccc1	0
CC(=O)c1ccc(NC(=O)Nc2sc(NS(=O)(=O)c3ccccc3)nc2C)cc1	30*	TTR inh HuH7=-6;TTR act confirm=2
Cc1nc2ccccc2n1Cc1n[nH]c(=S)n1-c1ccc(Cl)cc1	1
CN1OC[C@@H]2CN(Cc3ccc4c(c3)OCO4)[C@H](c3ccc(N4CCCCC4)cc3)C[C@@H]21	-2
Oc1ccc(Nc2ccccc2F)c2cccnc12	-1
CN(CC(=O)Nc1ccc(Cl)c(C(F)(F)F)c1)C(=O)C1CSC2(C)CCC(=O)N12 (stereo not drawn)	5
CCOc1ccc(N2C(=O)CC(NCCc3ccncc3)C2=O)cc1 (stereo not drawn)	0
COc1ccc(C2=NN(C(=O)COC(=O)c3ccc(NC(=O)CC#N)cc3)C(c3ccco3)C2)cc1 (stereo not drawn)	1
CCC(CC)NC(=O)CSc1nnc(-c2ccc(OC)cc2)n1C(C)C	1
CNC(=O)c1sc(=S)n(-c2ccc(OC)cc2)c1N	0
CCCNC(=O)N[C@H]1C=C[C@H](CC(=O)NC2CCCCC2)O[C@@H]1CO	2
CC1CCN(C(=O)c2ccc(COc3ccccc3Cl)o2)CC1	-4

Assay outcomes (PubChem)
